Test [1] can be described thus: reducers of endogenous Her2 protein level, primary screen, SKBR3 breast tumor cells, AlphaScreen, ATP viability (AID 461;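 active = Her2 level under about 52% in both replicate screens, with viability over 70% of control, limit read from the data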;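 for Her2 level: lower value means less Her2 protein in the cells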;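 for viability: percent of carrier control wells set as 100% viability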). As to conditions: 18-24 h, measured here: SKBR3 viability, ATP luminescence, at 10 µM. A general note: In Alpha technology, singlet oxygen from a donor bead excites a nearby acceptor bead.
The target of test [2] is Receptor tyrosine-protein kinase erbB-2 (Homo sapiens) (UniProt P04626). The test is described as above. As to conditions: 18-24 h, at 10 µM, stronger effect = lower value.
A short description of test [3]: SK-BR-3 cell growth inhibitors, pilot screen, 24 h, human (AID 572).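 Note: compound exposure lasted between 18 and 24 h rather than exactly 24 h; 100% = carrier-treated control wells.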 As to conditions: SK-BR-3 viability, CellTiter-Glo luminescence, at 10 µM, stronger effect = lower value. On the technique in general: Cellular ATP, detected with luciferase, serves as a proxy for viable cell number.
The nature of test [4]: HUVEC growth inhibition – cell-based, human, primary screen (AID 575;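 active = viability at or below 30% in both replicate assays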;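 note: 100% = median of untreated cell wells with 0.1% DMSO on each plate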). As to conditions: HUVEC proliferation, CellTiter-Glo luminescence, 72 h; at 10 µM; stronger effect = lower value.
Test [5] is described as follows: growth inhibitors of H69AR lung tumor, primary screen, human, duplicate replicates (AID 580;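 active = viability at or under a set limit in both replicates, limit being median viability minus 3 SD, cut at about 48% in these data, passing the limit was not always enough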;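 note: 100% = mean luminescence of untreated wells and 0% = no signal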). As to conditions: H69AR lung tumor cells viability, ATP luminescence, 72 h; at 10 µM; stronger effect = lower value.
A short description of test [6]: reversal of MRP1-mediated doxorubicin resistance, pilot screen, H69AR cells, doxorubicin co-treatment (AID 601;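 active = viability loss from added drug above about 55%, and viability with drug at most 40%, in both replicates, limit read from the data, passing the limit was not always enough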). The note with it: CellTiter-Glo, 72 h, at 10 µM; for differential viability (reversal): stronger effect = higher value.
The nature of test [7]: 384-well plate pilot, post-Golgi transport modulator project, inhibition of yeast transport mutant growth (AID 636; in the data active = inhibition above about 31%). As to conditions: absorbance 615 nm, about 18 h, stronger effect = higher value.
Test [8] is described as follows: growth suppression of yeast trafficking mutant, preliminary HTS, modulators of trafficking downstream of Golgi apparatus project, 1536-format plate, OD 615 nm (AID 637; in the data active = inhibition above about 30%). As to conditions: yeast transport mutant growth, absorbance 615 nm, 18 h; stronger effect = higher value.
A short description of test [9]: OD615 S. cerevisiae growth inhibition, permissive medium, pilot counter-assay, permissive growth control for S. cerevisiae lifespan shortening project (AID 705;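 active = growth inhibition above 25% in both replicates, a cutoff set 3 SD above the mean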). The note with it: OD615, 24 h, at 10 µM, stronger effect = higher value.
Test [10] can be described thus: Restrictive medium S. cerevisiae growth inhibition, OD615, pilot screen of yeast lifespan reduction project, restrictive growth control (AID 706;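 active = growth inhibition above a set limit, 3 SD over mean compound inhibition, in both replicates, cut at about 43% in these data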;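 note: modified DeaD lifespan yeast strain shifted to restrictive glucose medium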). As to conditions: OD615, 48 h, at 10 µM, stronger effect = higher value.
Test [11] in a line: viability gain of MRP-1-high H69AR cells under doxorubicin, pilot screen, MRP-1 activator project, CellTiter-Glo, duplicate (AID 807;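 active = viability increase at or above a cutoff of the median across tested compounds plus 3 SD, cut at about 8.5% in these data, passing the limit was not always enough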;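 note: compound pretreatment 18-22 h then 72 h combined with doxorubicin; 0% = doxorubicin alone and 100% = vehicle without doxorubicin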). The note with it: H69AR viability with doxorubicin, CellTiter-Glo luminescence; at 10 µM; stronger effect = higher value.
Test [12] is described as follows: growth suppression of beta-catenin knockout HCT116, pilot screen, human colon tumor cells (AID 823;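 active = cell viability at or below a set limit in both duplicate runs, the limit being the all-compound median minus 4 SD, cut at about 23% in these data, passing the limit was not always enough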;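 note: 0% = wells killed by 20 µM Hyamine and 100% = untreated DMSO cell wells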). As to conditions: CellTiter-Glo, 60 h, at 10 µM, stronger effect = lower value.
The nature of test [13]: growth suppression of PTEN-deleted HCT116, pilot screen, cell-based, HCT116 clonal line, CellTiter-Glo (AID 824;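 active = viability at or below 27.92% in each of two runs, the all-compound median minus 4 SD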;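 note: 0% = 20 µM Hyamine control and 100% = vehicle cell control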). The note with it: 60 h, at 10 µM, stronger effect = lower value.
Test [14] in a line: inhibitors of the yeast RAM network, pilot screen, dse1pr::URA3 reporter, 5-FOA selection (AID 869;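 active = inhibition over a set limit, the all-compound mean plus 3 SD, in both replicate runs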;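 note: 0% = DMSO wells with no growth and 100% = 10 µM 1-NA-PP1 with full growth; RAM network block rescues cells from 5-FOA so hits raise OD615 growth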). The note with it: S. cerevisiae dse1pr::URA3 5-FOA growth, OD615, 2 d; at 10 µM; stronger effect = higher value; strain carries analog-sensitive mutant Cbk1 kinase.
Test [15] is described as follows: RAM signaling pathway blockade in yeast – S. cerevisiae, Pdr1DBD-CYC8 efflux-inhibited sensitized strain, primary screen (AID 1298;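 active = RAM network inhibition above 8.4% in each of two replicates, 3 SD over the compound average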;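 note: 0% = DMSO untreated cells without growth and 100% = 10 µM 1-NA-PP1 full growth; higher means more yeast growth rescued from 5-FOA killing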). As to conditions: S. cerevisiae cbk1-as DSE1-URA3 strain, 5-FOA growth OD615, 2 d; at 50 µM; stronger effect = higher value.
The mark [16] stands for this setting: H69AR cells + 2 uM doxorubicin, measured here: viability with 2 uM doxorubicin, stronger effect = lower value.
The mark [17] stands for this setting: H69AR cells, compound alone cytotoxicity.

Inconclusive results are not listed. Active and inactive are the calls of the source.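 Rule for the calls, unless noted: active = viability at or below 10% of carrier control in both of two separate runs; inconclusive = viability at or below 10% in only one of the two runs; inactive = the rest.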

One may read the viability as a read-out of living cells in per cent, often relative to untreated cells. What is called inhibition is the change of the read-out against control, counted positive when it falls.

Chain of Receptor tyrosine-protein kinase erbB-2 (Homo sapiens) (P04626 whole entry, looked up): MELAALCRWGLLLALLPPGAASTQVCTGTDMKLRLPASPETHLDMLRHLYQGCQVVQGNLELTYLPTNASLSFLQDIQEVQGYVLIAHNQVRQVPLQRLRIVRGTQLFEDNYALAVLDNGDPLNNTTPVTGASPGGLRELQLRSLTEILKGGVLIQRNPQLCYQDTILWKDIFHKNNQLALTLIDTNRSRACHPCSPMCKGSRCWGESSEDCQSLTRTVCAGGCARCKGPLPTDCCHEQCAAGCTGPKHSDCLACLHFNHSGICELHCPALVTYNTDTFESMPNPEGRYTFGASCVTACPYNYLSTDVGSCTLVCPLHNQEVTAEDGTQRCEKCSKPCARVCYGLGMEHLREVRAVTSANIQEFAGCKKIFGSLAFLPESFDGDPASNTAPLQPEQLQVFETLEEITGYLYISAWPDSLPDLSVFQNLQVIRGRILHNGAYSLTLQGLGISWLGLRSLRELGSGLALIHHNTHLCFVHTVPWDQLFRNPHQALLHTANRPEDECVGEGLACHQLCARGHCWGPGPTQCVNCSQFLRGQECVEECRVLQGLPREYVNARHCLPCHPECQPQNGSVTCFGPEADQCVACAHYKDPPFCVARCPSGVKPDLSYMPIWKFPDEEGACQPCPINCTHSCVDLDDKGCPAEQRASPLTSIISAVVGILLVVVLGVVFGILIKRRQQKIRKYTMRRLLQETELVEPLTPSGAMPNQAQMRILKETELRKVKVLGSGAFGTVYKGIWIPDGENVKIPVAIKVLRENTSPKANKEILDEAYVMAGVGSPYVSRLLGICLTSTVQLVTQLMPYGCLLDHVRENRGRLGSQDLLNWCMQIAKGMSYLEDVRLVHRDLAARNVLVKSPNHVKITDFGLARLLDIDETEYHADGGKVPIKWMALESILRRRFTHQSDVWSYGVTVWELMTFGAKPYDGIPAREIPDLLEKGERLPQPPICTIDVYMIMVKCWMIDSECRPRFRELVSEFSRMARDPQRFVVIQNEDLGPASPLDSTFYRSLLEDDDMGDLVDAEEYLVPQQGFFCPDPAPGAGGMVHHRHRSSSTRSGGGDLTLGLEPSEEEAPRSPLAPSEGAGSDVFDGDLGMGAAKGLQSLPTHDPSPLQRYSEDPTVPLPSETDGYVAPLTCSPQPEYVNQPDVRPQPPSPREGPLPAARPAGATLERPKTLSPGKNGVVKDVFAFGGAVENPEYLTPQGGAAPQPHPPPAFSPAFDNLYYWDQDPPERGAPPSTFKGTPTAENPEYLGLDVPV

On to `COCCNC(=O)Cn1cc2c(n1)CCCCC2`, for which the viability in test [1] is 93.5%; in [3] it was 93.5% (inactive); in test [4], 112% (inactive); in [5], 95.7% (inactive); in [6] (setting [16]), 88.3%; in test [6] (setting [17]) it was 95.7%. In addition, the viability in [12] was 104% (inactive); in [13] it was 96.5% (inactive). The Her2 level in test [2] is 101% (inactive). In addition, the differential viability (reversal) in test [6] (H69AR cells + 2 uM doxorubicin) was 7.38% (inactive). The inhibition in test [7] is -1.41% (inactive); in test [8], -1% (inactive); in test [14] it was 3.16% (inactive). Further, the growth inhibition in [9] is -8.06% (inactive); in test [10], 5.06% (inactive). The viability increase in [11] is 0.1% (inactive). The RAM network inhibition in [15] is 5.21% (inactive).

Turning to `COc1ccc(N2C(=O)CCC(C(=O)N3CCCCC3)C2c2ccc(OC)c(OC)c2)cc1` (stereo not given), the viability in test [1] is 100%; in [3] it was 100% (inactive); in test [4], 92.3% (inactive); in test [5], 95.4% (inactive); in test [6] (setting [16]), 93.2%; in test [6] (setting [17]), 95.4%. The figures for the viability in [12] and in test [13] were 105% (inactive) and 98.2% (inactive), respectively. Also, the Her2 level in [2] is 90.5% (inactive). Besides, the differential viability (reversal) in test [6] (H69AR cells + 2 uM doxorubicin) is 2.14% (inactive). For the same compound, the inhibition in test [7] was -6.67% (inactive); in test [8], -1.11% (inactive); in test [14] it was 0.405% (inactive). The results for the growth inhibition in test [9] and in test [10] were -0.77% (inactive) and -8.71% (inactive), respectively. Also, the viability increase in [11] was 0.42% (inactive). Further, the RAM network inhibition in test [15] is 2.24% (inactive).

On to `CCC(C)(NC(=O)c1ccc(=O)[nH]c1)C(=O)NC1CCCC1` (stereo not given), for which the viability was 102% in test [1]; 102% (inactive) in test [3]; 107% (inactive) in test [4]; 94.1% (inactive) in [5]; 81.8% in [6] (setting [16]); 94.1% in [6] (setting [17]). For the same compound, the results for the viability in test [12] and in test [13] were 105% (inactive) and 97.9% (inactive), respectively. Besides, the Her2 level in test [2] is 96.5% (inactive). Further, the differential viability (reversal) in [6] (H69AR cells + 2 uM doxorubicin) is 12.3% (inactive). In addition, the inhibition in [7] is -5.2% (inactive); in test [8] it was -0.67% (inactive); in [14] it was 1.92% (inactive). Also, the growth inhibition in [9] was -11.7% (inactive); in test [10], -35% (inactive). The viability increase in [11] was 0.76% (inactive). Also, the RAM network inhibition in [15] was 2.77% (inactive).

On to `COc1ccc(NC(=O)C2CCCCN2S(=O)(=O)c2ccc(F)cc2)cc1` (stereo not given), for which the viability is 91% in test [1]; 91% (inactive) in test [3]; 91.4% (inactive) in test [4]; 89.2% (inactive) in test [5]; 101% in [6] (setting [16]); 89.2% in test [6] (setting [17]). Besides, the viability in test [12] is 83.5% (inactive); in [13] it was 88% (inactive). In addition, the Her2 level in test [2] is 93% (inactive). The differential viability (reversal) in test [6] (H69AR cells + 2 uM doxorubicin) was -12.1% (inactive). For the same compound, the inhibition in test [7] was -7.47% (inactive); in test [8], 1% (inactive); in [14], 1.19% (inactive). In addition, the growth inhibition was -18.5% (inactive) in [9] and -18.4% (inactive) in test [10]. Also, the viability increase in test [11] is -1.3% (inactive). Moreover, the RAM network inhibition in test [15] is 5.45% (inactive).

As for `Cc1cc(C)n(-c2cc(N3CCOCC3)ncn2)n1`, the viability in test [1] is 101%; in test [3], 101% (inactive); in test [4], 93.2% (inactive); in [5] it was 91.7% (inactive); in [6] (setting [16]), 89.1%; in test [6] (setting [17]) it was 91.7%. In addition, the figures for the viability in [12] and in [13] were 93% (inactive) and 93.1% (inactive), respectively. For the same compound, in test [2], the Her2 level was 90.5% (inactive). Moreover, the differential viability (reversal) in test [6] (H69AR cells + 2 uM doxorubicin) was 2.58% (inactive). The inhibition in [7] was -3.47% (inactive); in [8], 3.67% (inactive); in test [14], 0.035% (inactive). For the same compound, the growth inhibition in test [9] was -3.3% (inactive); in test [10], 12.9% (inactive). Besides, in test [11], the viability increase is -1.2% (inactive). For the same compound, the RAM network inhibition in test [15] is 2.04% (inactive).

The values are drawn from PubChem BioAssay.
